Measurements as given in PubChem BioAssay (NCI).
The panel holds about 79,000 compounds, 15% with a hit somewhere; the sample as a whole holds those more often. Rule as the data show it: active = growth inhibition above about 70%; inactive = the rest.

How the values were obtained:
[1] = NCI Yeast Anticancer Drug Screen. Data for the rad50 strain (AID 155);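 also: 0% = growth of vehicle-only cultures of the same strain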; settings: S. cerevisiae rad50 strain growth inhibition, stronger effect = higher value; at 50.0 µM unless noted
Summary of the method: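 Cells are treated with compound, grown, and their growth is then scored against vehicle-only cultures of the same repair-deficient yeast strain.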

[2] = NCI Yeast Anticancer Drug Screen. Data for the mec2-1 strain (AID 157); settings: S. cerevisiae mec2-1 strain, stronger effect = higher value; at 50.0 µM unless noted
Summary of the method: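 Cells of the genetically defined mec2-1 yeast strain are incubated with test compound. Inhibition of growth is calculated against vehicle-treated controls.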

[3] = NCI Yeast Anticancer Drug Screen. Data for the sgs1 mgt1 strain (AID 161);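 also: 0% = growth of cultures given vehicle only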; settings: S. cerevisiae sgs1 mgt1 strain, stronger effect = higher value; at 50.0 µM unless noted
Summary of the method: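 Test agents were incubated with a DNA-repair-mutant yeast strain. Growth was then read and compared against vehicle-treated controls.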

[4] = NCI Yeast Anticancer Drug Screen. Data for the cln2 rad14 strain (AID 165);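 also: 0% = growth equal to vehicle treated cultures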; settings: S. cerevisiae cln2 rad14 strain, stronger effect = higher value; at 50.0 µM unless noted
Summary of the method: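 The screen exposed genetically defined yeast (cln2 rad14) to test compounds and scored growth inhibition relative to vehicle-treated controls.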

[5] = NCI Yeast Anticancer Drug Screen. Data for the bub3 strain (AID 167); settings: S. cerevisiae bub3 mutant strain, stronger effect = higher value; at 50.0 µM unless noted
Summary of the method: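 Part of a panel of yeast mutants defective in DNA damage repair or cell cycle regulation. Each strain is grown with compound, and inhibition is calculated relative to solvent-treated cultures.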

[6] = NCI Yeast Anticancer Drug Screen. Data for the mlh1 rad18 strain (AID 175); settings: S. cerevisiae mlh1 rad18 strain growth inhibition, stronger effect = higher value; at 50.0 µM unless noted
Summary of the method: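 Compound-treated yeast growth, normalised to vehicle controls. Strain bears defined DNA repair mutations.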

Measured: growth inhibition

Cc1noc(NS(=O)(=O)c2ccc(Nc3nc(CC(=O)Nc4ccccc4)cs3)cc2)c1C
inactive: [1] 18.4% | [2] -19.1% | [3] 17.2% | [4] 12.7% | [5] -17.1% | [6] 9.2%

Cc1ccc2nc(Sc3c([N+](=O)[O-])ncn3C)[nH]c2c1
inactive: [1] -16.1% | [2] -16.4% | [3] -18.2% | [4] 5.75% | [5] -20.7% | [6] -25.4%

O=C(O)/C=C/c1cc(Br)sc1Br
inactive: [1] -2.05% | [2] 7.35% | [3] 5% | [4] -11.3% | [5] -0.95% | [6] 19.5%

O=C(Cc1csc(-c2nc(CC(=O)NNc3ccccc3)cs2)n1)NNc1ccccc1
inactive: [1] 12.7% | [2] -3.4% | [3] -27.9% | [4] -38.4% | [5] 2.75% | [6] -12.6%

CC1=Nc2ccccc2C12C(c1ccccc1)C(c1ccccc1)C(=O)N1c3ccccc3CC12 (stereo not given)
inactive: [1] -2.25% | [2] -16.4% | [3] -33.6% | [4] 20.1% | [5] -14.3% | [6] -1.65%

NC(=S)/N=C/C=C\c1ccccc1
inactive: [1] -10.6% | [2] 2.3% | [3] 5.25% | [4] 0.35% | [5] -13.8% | [6] -7.7%

Cc1ccc(-c2nc3ccc(Cl)cc3[nH]2)cc1
inactive: [1] -10.7% | [2] 9.1% | [3] 41.6% | [4] 17.1% | [5] 30.1% | [6] 42.1%

COc1ccc(NC(=O)CC/C(CC(=O)c2ccco2)=N/NC(=O)C(N)=O)cc1
inactive: [1] -4% | [2] -10.4% | [3] -15.8% | [4] -7.15% | [5] -14.1% | [6] -18.1%

O=C(O)CC(c1ccccc1)C(CC(=O)O)c1ccccc1 (stereo not given)
inactive: [1] -3.8% | [2] 8.75% | [3] 17.6% | [4] 17.2% | [5] 5.95% | [6] 9.85%

CCOC(=O)C(CCc1ccccc1[N+](=O)[O-])(CCc1ccccc1[N+](=O)[O-])C(=O)OCC
inactive: [1] 12.3% | [2] -0.7% | [3] 6.35% | [4] -9% | [5] 10.7% | [6] 37.7%

CC(=O)OC1CCC2(C)C(C1)C(=O)OC1C2CCC2(C)C(C(C)CCCC(C)C)CCC12 (stereo not given)
inactive: [1] 27.4% | [2] 3.55% | [3] 2.75% | [4] -12.7% | [5] -3.85% | [6] 23.4%

Nc1nc2cc(F)ccc2o1
inactive: [1] 1.05% | [2] -26.1% | [3] -9.7% | [4] -20.1% | [5] -21.6% | [6] -15.2%

COc1ccc(CCNC(=O)CCN2C(=O)CCC2=O)cc1OC
inactive: [1] 8.7% | [2] -12.8% | [3] 1.55% | [4] -3.25% | [5] -14.8% | [6] -2.9%

CCN(CCN1CCCCC1)c1ccccn1
inactive: [1] 11% | [2] 1.3% | [3] 11.4% | [4] -35.7% | [5] 7.45% | [6] -10.9%

NCCCCCCCCCCN
inactive: [1] -22.9% | [2] -5.1% | [3] -5.9% | [4] -29.4% | [5] -35.7% | [6] -11.9%

COC1=CC2CC(C#N)C2(OC)C=C1 (stereo not given)
inactive: [1] -10.8% | [2] 5.75% | [3] -4.7% | [4] -18.2% | [5] -17.4% | [6] 1.8%

O=C1C=CC(=O)C(CNc2ccc(C(=O)OCc3ccccc3)cc2)=C1
inactive: [1] 23.6% | [2] 8.75% | [3] -28.9% | [4] -30.6% | [5] -42.9% | [6] -3.1%

CCCCCCOS(=O)(=O)c1ccc(C)cc1
inactive: [1] 23.1% | [2] -9.95% | [3] -2.1% | [4] 16.6% | [5] 6.7% | [6] 22.4%

CC(=O)Nc1ccc(S(=O)(=O)N/N=C(/C)c2ccccc2)cc1
inactive: [1] -8.8% | [2] -31.8% | [3] 1.05% | [4] 1.55% | [5] -23.4% | [6] -23.6%

COc1cc(N=Nc2c(N)nc(N)[nH]c2=O)c(OC)cc1Cl
inactive: [1] -8.45% | [2] 3.65% | [3] -8% | [4] 5.05% | [5] 1.35% | [6] 3%
